Key:
Assay in all cases: PBM binding z-score (relative to random genomic background probes); higher = stronger binding; sequences stand for … in GC…GCGATTGACAGCGTAGAATGAAGG
[1] = test system: FXR:RXRa (NR concentration 270 nM, RXRa partner concentration 90 nM)
Summary of the method: (§1)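 Antibodies against each partner of ligand-free nuclear receptor dimers (one per run) detected binding on custom Agilent 4×180K protein-binding microarrays after 1 h incubation. The double-stranded probes had 34-nt variable regions carrying direct-repeat seeds, single-nucleotide variants, half-site ablations and random human genomic background sequences. Binding z-scores, from regression-normalized fluorescence, use the random background probes as reference.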

[2] = test system: LXRa:RXRa (NR concentration 270 nM, RXRa partner concentration 90 nM)
Summary of the method: as §1

[3] = test system: LXRa homodimer (NR concentration 270 nM)
Summary of the method: as §1

[4] = test system: LXRb:RXRa (NR concentration 270 nM, RXRa partner concentration 90 nM)
Summary of the method: as §1

[5] = test system: LXRb homodimer (NR concentration 270 nM)
Summary of the method: as §1

[6] = test system: PPARa:RXRa (NR concentration 270 nM, RXRa partner concentration 90 nM)
Summary of the method: as §1

[7] = test system: PPARg:RXRa (NR concentration 180 nM, RXRa partner concentration 90 nM)
Summary of the method: as §1

[8] = test system: PPARg:RXRa 270nM:90nM, anti-RXR (NR concentration 270 nM, RXRa partner concentration 90 nM)
Summary of the method: as §1

[9] = test system: PPARg:RXRa 30nM:10nM, anti-RXR (NR concentration 30 nM, RXRa partner concentration 10 nM)
Summary of the method: as §1

[10] = test system: PPARg:RXRa 90nM:30nM, anti-RXR (NR concentration 90 nM, RXRa partner concentration 30 nM)
Summary of the method: as §1

[11] = test system: PPARg:RXRa DBDmut IVT, anti-RXR (DBD mutation: RXRa K156A/R161A, NR concentration 270 nM, RXRa partner concentration 90 nM)
Summary of the method: as §1

[12] = test system: PPARg:RXRa IVT, anti-PPARg (NR concentration 270 nM, RXRa partner concentration 90 nM)
Summary of the method: as §1

[13] = test system: PPARg DBDmut:RXRa IVT, anti-PPARg (DBD mutation: PPARg1 K132A/R137A, NR concentration 270 nM, RXRa partner concentration 90 nM)
Summary of the method: as §1

[14] = test system: PPARg DBDmut IVT, anti-PPARg (DBD mutation: PPARg1 K132A/R137A, NR concentration 270 nM)
Summary of the method: as §1

[15] = test system: PPARg homodimer (NR concentration 180 nM)
Summary of the method: as §1

[16] = test system: PXR:RXRa (NR concentration 270 nM, RXRa partner concentration 90 nM)
Summary of the method: as §1

[17] = test system: PXR homodimer (NR concentration 270 nM)
Summary of the method: as §1

[18] = test system: RARa:RXR (NR concentration 270 nM, RXRa partner concentration 90 nM)
Summary of the method: as §1

[19] = test system: RARa homodimer (NR concentration 270 nM)
Summary of the method: as §1

[20] = test system: RARb:RXRa (NR concentration 270 nM, RXRa partner concentration 90 nM)
Summary of the method: as §1

Row | Sequence | PBM binding z-score [1] | PBM binding z-score [2] | PBM binding z-score [3] | PBM binding z-score [4] | PBM binding z-score [5] | PBM binding z-score [6] | PBM binding z-score [7] | PBM binding z-score [8] | PBM binding z-score [9] | PBM binding z-score [10] | PBM binding z-score [11] | PBM binding z-score [12] | PBM binding z-score [13] | PBM binding z-score [14] | PBM binding z-score [15] | PBM binding z-score [16] | PBM binding z-score [17] | PBM binding z-score [18] | PBM binding z-score [19] | PBM binding z-score [20]
1 | GCAGACAGGTGACACGCAGGTAACTCAGGGTGGC | -0.0725 | -0.255 | -0.585 | -0.69 | -1.06 | 0.614 | 0.69 | -0.241 | -0.412 | -0.395 | 0.596 | 1.21 | -0.103 | -0.383 | -0.125 | -0.218 | -0.476 | 0.24 | -0.572 | 0.684
2 | ATCTCTAGGTAACAAGTGCAGTGAAAGAGAGGAC | 0.0619 | 0.181 | -0.0829 | -0.182 | 0.699 | 0.43 | 1.07 | 1.38 | 0.591 | 1.05 | 2.78 | 2.62 | 1.24 | 0.573 | 0.521 | 0.133 | 0.353 | 0.0235 | 0.451 | 0.586
3 | CAAACTAGGTCAAGAGCTCAAAGTCCGCTTCCCG | 3.7 | 2.48 | 0.129 | 1.63 | 0.0048 | 4.61 | 7.37 | 6.8 | 4.34 | 6.56 | 8.17 | 8.44 | 4.03 | 2.91 | 2.57 | 1.06 | -0.169 | 2.14 | 0.0982 | 3.99
4 | TCATATAGATAAATGCTAGGTGAAAGTCCGATCT | 0.784 | 0.813 | 0.103 | 0.591 | -0.152 | 0.912 | 0.876 | 2.09 | 3.93 | 3.03 | 2.73 | 0.677 | 0.125 | 0.81 | 0.438 | 0.417 | 0.256 | 0.494 | 1.19 | 0.184
5 | TCTACTAGTTGAAGGGCAACCGACGAGTCCGTTT | 0.338 | 0.156 | -0.296 | 0.212 | -0.37 | 0.726 | 0.214 | 1.58 | 3.03 | 2.48 | 1.69 | 0.294 | 0.093 | -0.701 | 0.312 | 0.458 | 0.108 | 0.275 | -0.569 | 1.27
6 | CCTACTGGGGCAAGGTCATTGATCAGTCAAAGCA | 3.59 | 3.26 | 1.02 | 2.98 | -0.569 | 4.29 | 5.81 | 5.36 | 2.53 | 4.8 | 4.91 | 5.97 | 1.59 | 0.39 | 4.67 | 3.88 | 1.04 | 4.17 | 0.391 | 3.5
7 | AATACTGGGTCACTAGGCCAGAGTAGGTACGAAT | 1.9 | 1.69 | 0.246 | 1.5 | 0.438 | 4.37 | 8.02 | 5.97 | 3.2 | 4.75 | 6.63 | 7.76 | 5.62 | 2.22 | 1.9 | 0.792 | 0.0229 | 1.53 | 0.983 | 3.19
8 | TCATATAGGTAAATGCTAGGTGACAGTCCGATCT | 0.752 | 0.626 | -0.0198 | 0.519 | -0.279 | 1.12 | 0.994 | 2.02 | 3.61 | 2.54 | 4.18 | 3.05 | 1.51 | 0.754 | 0.369 | 0.559 | 0.133 | 0.861 | 0.862 | 0.403
9 | CCTCTGAGGACAGAAGGTCAGAGCTGTCCGCTTT | 2.01 | 1.73 | 0.0206 | 1.25 | -0.446 | 2.02 | 0.0496 | 1.3 | -0.534 | 0.582 | 0.612 | 0.36 | -0.397 | -1.71 | 1.53 | 1.95 | -0.313 | 2.59 | -0.25 | 3.44
10 | CAGCCTAGGTCGGGGCCAGTATAGGAGGAACGTT | -0.375 | -0.409 | -0.6 | -0.47 | -1.25 | -0.00359 | -0.199 | -0.885 | -1.38 | -0.981 | -0.532 | -0.678 | -0.979 | -1.04 | -0.152 | -0.445 | -0.795 | -0.269 | -1.01 | 1.02
11 | TTTGCTAGGTCAACGATGGTCAGCTAATCTGCTA | 3.71 | 4.07 | 1.84 | 2.07 | -0.0738 | 3.59 | 3.4 | 3.77 | 1.38 | 2.86 | 4.45 | 5.11 | 0.599 | 0.434 | 0.874 | 1.46 | -0.501 | 2.15 | -0.298 | 4.13
12 | TAGCCTAGGTCATTGAGCCAGTATAGTACGCATC | 4.4 | 3.31 | 0.78 | 2.32 | 0.252 | 3.48 | 1.95 | 1.97 | 0.417 | 1.11 | 1.41 | 2.41 | 0.454 | 0.0795 | 0.0834 | 1.53 | -0.111 | 2.18 | -0.419 | 3.6
13 | ATACCAAGGTGATCGTGAGCTCGTTGATACTAAC | 0.125 | -0.0736 | -0.322 | 0.0963 | -0.116 | 0.174 | 0.373 | -0.151 | -0.316 | -0.0822 | 0.283 | 1.08 | 0.353 | 0.874 | 0.404 | -0.0195 | -0.182 | 0.256 | 0.0437 | 0.555
14 | GCTGCTAGGTCAGGTTTGTCAGCTAACGGGTACG | 0.8 | 0.465 | -0.141 | 0.304 | -0.389 | 0.943 | 0.265 | 0.692 | -0.284 | 0.389 | 3.26 | 1.92 | -0.625 | -0.587 | 0.518 | 0.229 | -0.27 | 0.51 | -0.0516 | 2.95
15 | TAGAGTAGGTTAGTCGGGGCATTCAGCCAACATA | 0.871 | 0.485 | 0.155 | 0.87 | 1.54 | 1.16 | 0.583 | 1.65 | 0.884 | 1.33 | 3.08 | 3.62 | 0.961 | 1.55 | 1.27 | 0.576 | 0.756 | 0.643 | 1.35 | 1.1

Reference: the supplement of paper PMC6555819
